Our source for the INHIBITION values is ChEMBL document CHEMBL4513216, “Probing the Open Global Health Chemical Diversity Library for Multistage-Active Starting Points for Next-Generation Antimalarials” (ACS Infect Dis, 2020).

SMILES strings stand for the structures. Among all 69,000 compounds or so, about 8,600 (12%) showed an effect of 50% or more. The full list was thinned out, with strong results kept by preference.

The test system of the test is Plasmodium berghei. The test is described as follows: Screen against P. berghei liver stage (PbLuc), transformed with Luciferase, at 10uM. Format: functional, HepG2. The note with it: tested at 10 uM.
Consider `COCC1CN(C(=O)Cc2ccsc2)Cc2c1cnn2C` (stereo unspecified), for which the INHIBITION is reported as 46.2%. For the compound `Cc1ccnn1CCC(=O)N1CCCC2(C1)NC(=O)c1ccccc1O2` (stereo unspecified), the INHIBITION was -2.2%. Then `COCCOC(=O)N1CCN2C[C@@H](CO)[C@H](c3ccccc3)[C@H]2C1`, with -8.8%; and `CCc1cnc(C)nc1NCCC(=O)N1CCC(C)CC1`, with -21.1%; and `CN(CC(O)CO)c1nc(-c2cccnc2)nc2c1CCNC2` (stereo unspecified), with 26.1%. The result for `Cc1ccc(Cl)cc1NCc1nc2n(n1)CCCCC2` reads 25.1%; that for `O=C(NCc1ccc(OCC2CC2)nc1)c1c(F)cccc1F`, -26.8%; that for `O=C(CC1CN(Cc2ccccc2)CCO1)NC1CCSCC1` (stereo unspecified), 35.1%. `Cn1cnnc1S(=O)(=O)C1CCN(C(=O)c2cccs2)CC1`: the INHIBITION is 41.8%. Then `COc1cc(CNc2cc(-c3nncn3C)ccn2)cc(OC)c1OC`, with 53.4%; and `Nc1nccnc1C1CN(C(=O)c2ccnnc2)CCO1` (stereo unspecified), with 26.8%. The result for `COc1ccc(CNc2c(C)cnc3c2c(=O)n(C)c(=O)n3C)cc1` reads 9.79%; that for `CC(C)c1nccn1-c1cncc(C2CCCN(C3CCCC3)C2)n1` (stereo unspecified), 41.2%; that for `Cc1cnn(CC2CN(Cc3nc4ccccc4c(=O)[nH]3)CCO2)c1` (stereo unspecified), 29.4%.

As to `Cn1ccc(C(=O)Nc2cc(F)ccc2OCC2CCCO2)cc1=O` (stereo unspecified), the INHIBITION was found to be 15.6%.

Take `CC(C)Cc1cc(C(=O)NCCc2ccc(S(C)(=O)=O)cc2)[nH]n1`: the INHIBITION was 8.69%. For `Cc1noc([C@H]2C[C@H]3OCC[C@H]3N(C3CCC3)C2)n1`, the INHIBITION is reported as 92%.

`CC(NC(=O)N1CCC(CO)CC1)c1csc2ccccc12` (stereo unspecified): the INHIBITION is 55.5%.

Regarding `CCc1nnc2n1CCN(C(=O)C(C)Oc1cccc(C#N)c1)C2` (stereo unspecified), the INHIBITION was -15%.

With `CCc1c(O)nc2nc(N3CCCC3)nn2c1C`, the INHIBITION is 44.1%. Then `CC(SCC(=O)NC(N)=O)c1ccccc1F` (stereo unspecified), with 24.7%; and `Cc1ccc(N2CC[C@H](O)[C@@H]2Cc2cnn(C)c2)nn1`, with -15.9%; and `CNC(=O)[C@@H]1C[C@@H](N)CN1C(=O)CCSCc1ccc(F)cc1`, with 9.63%. The result for `CC(=O)NCC1CCCN(Cc2nc(Cc3ccccc3F)no2)C1` (stereo unspecified) reads 20.4%. The result for `Cc1ccc(-c2nc(CCNC(=O)NCC(C)(C)C(N)=O)co2)cc1` reads 27.6%.

`C=C(C)CN1CCC(n2cc(C3CCCC3)nn2)CC1`: the INHIBITION was 46.4%. In the case of `Cc1nccn1CCC1CCCCN1Cc1ccncc1` (stereo unspecified), the INHIBITION was -57.8%.

Consider `Cc1nn(C2CCCC2)c2c1C(c1ccc3c(c1)OCO3)SCC(=O)N2` (stereo unspecified), for which the INHIBITION is on record as 61.6%. For the compound `CCNC(=O)c1cnc(Cc2ccc(F)cc2)s1`, the INHIBITION is listed as 17.4%. The result for `CC(=O)N1CCCC2(C1)CN(C(=O)c1ccncc1)CCO2` (stereo unspecified) reads 27.6%; that for `CCC(CNC(=O)CNC(C)=O)Oc1cccc(F)c1` (stereo unspecified), 51.7%; that for `Cc1cccc(-c2nc(CN3CCCCC3Cn3cncn3)no2)c1` (stereo unspecified), 13.9%. Then `O=C(c1ccnc(N2CCOC(C(F)(F)F)C2)c1)N1CCCC1` (stereo unspecified), with 7.77%; and `Cc1ccc(S(=O)(=O)N2CCC(N3CCCCC3)CC2)cc1C`, with 45.4%; and `CN(C)c1nccc(N(C)C2CCCCC2)n1`, with 25.5%. With `O=C1COC2(CCN(CC3CC3)CC2)CN1c1cncnc1`, the INHIBITION is -33.3%.

As to `CC(C)c1nn(C)c(N(C)C)c1CNC1CCOc2ccccc21` (stereo unspecified), the INHIBITION is listed as 12.2%. Take `COC(=O)C1CCCN1C(=O)c1cc(CC(C)C)no1` (stereo unspecified): the INHIBITION was determined as -4.51%. As to `Cc1cccc2nc(-c3nc4c([nH]3)CCCNC4=O)cn12`, the INHIBITION is listed as -176%. Regarding `CCn1cnnc1CNC(=O)c1cc(Cl)c(I)cc1OC`, the INHIBITION was found to be -7.31%.

`Cc1cccc2c1cnn2CCCNC(=O)CCCC(=O)O`: the INHIBITION is recorded as 60.1%. Then `CCn1nc2c(cc1=O)CN(Cc1nc(N)c3ccccc3n1)CC2`, with 15.8%. The result for `Cc1cc(NCCCNS(C)(=O)=O)nc2ccccc12` reads 62%; that for `CN(C)Cc1ccnc(C2CCCN2Cc2ccc(F)cn2)n1` (stereo unspecified), 63.4%. The result for `O=C(NCCCN1CCOCC1)c1ccn(COc2ccccc2)n1` reads -8.07%; that for `Cc1ccc(C(=O)NCC(C)CN2CCCC2=O)c(=O)[nH]1` (stereo unspecified), 37.1%; that for `CCCNC(=O)C1CCCN(Cc2csc(C(C)(C)C)n2)C1` (stereo unspecified), -62.8%. For the compound `COc1ccccc1C(NCc1ccc(SC)cc1)c1nccn1C` (stereo unspecified), the INHIBITION was 29.06%.

For the compound `CC(=O)NCC(=O)N1Cc2cc(C#N)ccc2C1c1cnco1` (stereo unspecified), the INHIBITION stood at 65.9%. Then `CCOc1ccccc1C(=O)N(C)C(C)c1ccc(S(C)(=O)=O)cc1` (stereo unspecified), with -162%; and `Cn1cc(-c2nc3c(cc2C(=O)O)CCN(C(=O)C2CC2)CC3)cn1`, with -27.1%. As to `Nc1nc(C2CCN(C(=O)c3cnco3)CC2)cs1`, the INHIBITION was 18.9%. The result for `CC(C)(C)c1cn2c(n1)C(CNCc1cnn3ccccc13)CCC2` (stereo unspecified) reads 51.1%. For the compound `O=C(NCc1nc(C2CC2)no1)N1CCOC(c2ccccc2)C1` (stereo unspecified), the INHIBITION is 33.2%.

As for `CNC(=O)C1CCN(c2ncc3c(n2)CCN3c2ccccc2)C1` (stereo unspecified), the INHIBITION is given as -105%. The result for `CC(=O)c1cnc(NCCCN2CCOCC2)nc1C` reads -4.96%; that for `COc1ccc(-n2nnc(C(=O)O)c2-c2ccccn2)cc1`, 32.2%; that for `CCN(CC)C1CCN(C(=O)c2cc(-n3cccn3)ccc2Cl)CC1`, 14.6%.

On to `CCCn1ccnc1CN1CC[C@@H](NC(=O)c2cccnc2)[C@H](O)C1`, for which the INHIBITION was 12.9%.

Turning to `Cc1c(CS(C)(=O)=O)cccc1NCC1CCCCC1`, the INHIBITION stood at -0.514%. Then `Cn1c(CN2CCOC[C@H]2c2nc(C(C)(C)C)co2)nc2ccccc21`, with 52%; and `COCCN1C[C@@H]2CN(c3ncccn3)C[C@@H]2C1=O`, with -14.6%. Regarding `CN(Cc1cc(C(C)(C)C)n[nH]1)C(=O)c1c[nH]nc1-c1cccc(F)c1`, the INHIBITION was determined as 30.4%. The result for `O=C(c1ccc[nH]1)N1CC[C@@H](OCC2CC2)[C@@H]1Cc1cccnc1` reads -68.6%; that for `CC(c1ccc(F)cc1F)N1CCN(CCC(=O)O)CC1` (stereo unspecified), -17.7%.

Regarding `Cc1ncsc1C(=O)NCCSCc1cccs1`, the INHIBITION worked out at 63.4%.
